# Measurements: PubChem BioAssay (NCI)
# This is part of a sample that, as a whole, favours compounds with a hit. Of some 83,000 tested, about 20% had one in any assay.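 Single-concentration screen, 48 h exposure, 96-well plates. Endpoint: percent growth. Below 10 = active.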 Unmarked numbers belong to inactive results. Activity calls are given as the source filed them.
# Test system: MDA-MB-468 breast
# Assay: NCI-60 one-dose screen, 48 h (100 = growth as untreated, 0 = no growth, -100 = all killed)
# Settings: 10 µM unless noted
row,Compound,growth
1,O=c1ccc2nc(-c3ccccc3)nn(-c3ccccc3)c-2c1,-81.6% (active)
2,CCOC(=O)C(C)(C#N)C1C=CCCC1 (centres undefined),75.6%
3,CCNc1nc(O)c(/C=C2\C=Nc3ncccc32)s1,-34.7% (active)
4,CCOC(=O)c1ccc2c(c1)nc(/C=C/c1ccc(Cl)cc1)n2-c1cc(C(C)(C)C)[nH]n1,58.8%
5,Nc1n[nH]c2ccc([C@@H]3Nc4ccc5cn[nH]c5c4[C@H]4C5CCC(C5)[C@@H]34)cc12 (some centres undefined),-6.84% (active)
6,O=C1c2cccnc2C(=O)c2c1c(C(=O)NCCCN1CCCCC1)c1ccccn21,-73.9% (active)
7,Cc1cc(NCc2cc(Nc3ccnc4cc(Cl)ccc34)ccc2F)nc(N2CCSCC2)n1,-17.3% (active)
8,COc1ccc2c(c1)[nH]c(=O)c1c3cc(OC)ccc3cn21,5.66% (active)
9,Cc1cc(=O)oc2c1ccc1oc(C#N)c(C)c12,114%
10,NS(=O)(=O)c1cc(C2(O)NC(=O)c3ccccc32)ccc1Cl (centres undefined),102%
11,Cc1ccc(Nc2cccc3ccccc23)cc1,-11.7% (active)
12,CCNc1nnnn1CC,101%
13,C=C(C)[C@@H]1C[C@H](O)Cc2cc(F)ccc2N1,89.3%
14,c1n[nH]cc1-c1nc2ccc3[nH]ncc3c2c2c1CCCC2,15.2%
15,C#Cc1cccc(NC(=O)C2CCCCN2C(=O)CCl)c1 (centres undefined),-60.1% [8.25 µM] (active)
16,Cc1ccc(C(=O)Nc2ccc(CN3CCN(C)CC3)c(C(F)(F)F)c2)cc1C#Cc1cncc2ncccc12,37.3%
17,CC(C)n1cc(C2=C(c3cccc4ccccc34)C(=O)NC2=O)c2cc(Br)ccc21,44.4%
18,CC(Cc1ccco1)C(=O)NC(N)=O (centres undefined),95.7%
19,CCOC(=O)c1sc(-c2ccc(OS(=O)(=O)c3ccc(C(C)(C)C)cc3)c(C=O)c2)nc1C,1.65% (active)
20,O=C1C=CC(=O)C2=C1CCCC2,61.5%
21,COc1ccc(/C=C/C(=O)c2ccc(Nc3ncnc4ccccc34)cc2)cc1OC,60.7%
22,Nc1nc(SCC#CCCl)c2[nH]cnc2n1,-6.97% (active)
23,CCN1C(=O)N(CC)C2C1NC(=S)N2/N=C/C=C/c1ccccc1 (centres undefined),3.7% (active)
24,IP(CCCSc1n(Cc2ccc3ccccc3c2)c(-c2ccccc2)c(-c2ccccc2)[n+]1Cc1ccc2ccccc2c1)(c1ccccc1)(c1ccccc1)c1ccccc1,-21.5% (active)
